Source: PubChem BioAssay
NLRP3 yeast inh = blocks the NALP3 inflammasome reconstituted in yeast | Yeast reconstituted NLRP3/ASC/caspase-1, beta-gal luminescence, 24 h | inhibition, % at 10 µM | 330,000 tested, 0.39% active | AID 2825;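 active = inhibition of 50% or more; inactive = inhibition below 50%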
tim23-1 inh = growth inhibitors of tim23-1 mutant yeast; S. cerevisiae tim23-1 growth, BacTiter-Glo luminescence, 24 h; inhibition, % at 20 µM; AID 463212; 330,000 tested, 1.3% active;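 active = growth inhibition of the mutant yeast at or above 50%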;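 also: temperature-sensitive mutant grown at 25 °C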
NALP1 yeast inh = NALP1 inhibition; inhibition, % at 10 µM; S. cerevisiae NALP1/ASC/caspase-1 growth, X-gal OD620, 72 h; AID 2071; 280,000 tested, 0.61% active; in the data active = inhibition mostly above about 24%, no sharp cut-off; inactive = mostly below about 32%
SKKanGAS inh = SKKanGAS growth inhibition | S. pyogenes SKKanGAS, kanamycin growth, BacTiter-Glo, 6 h | 300,000 tested, 1.3% active | inhibition, % at 7.5 µM;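 active = mean replicate score, as percent of positive control median, at least 50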;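 also: strain carries kanamycin resistance gene driven by streptokinase promoter and grows in 40 µg/ml kanamycin; loss of luminescence reflects streptokinase promoter inhibition or plain growth inhibition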
TIM10 inh = growth inhibitors of TIM10 yeast strain. S. cerevisiae TIM10 strain growth, BacTiter-Glo luminescence, 24 h. inhibition, % at 10 µM. 330,000 tested, 1.4% active;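 active = inhibition of 40% or more at the single tested concentration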;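 also: wild-type TIM10 isogenic control strain grown at permissive 25 °C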
tim10-1 inh = growth inhibitors of tim10-1 mutant yeast; S. cerevisiae tim10-1 ts strain growth, BacTiter-Glo, 24 h; inhibition, % at 20 µM; 330,000 tested, 2.2% active; AID 463190;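 active = inhibition of at least 40%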;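 also: mutant grown at 25 °C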
tim23-1 confirm = tim23-1 yeast growth inhibition, confirmed; 4,400 tested, 83% active; AID 463218; shares compounds with tim23-1 inh; inhibition, % at 20 µM; S. cerevisiae tim23-1 growth, BacTiter-Glo luminescence, 24 h;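 active = inhibition above about 39% in either of two replicate wells at 20 µM, limit read from the data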;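 also: temperature-sensitive tim23-1 mutant grown at 25 °C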
Of the large screens only hits and unclear results are named; the others gave an inactive call (follow-up assays come after a bar, where shown). An excerpt weighted towards active compounds, which were near 4.9% of everything screened.

C/C(=N\OC(=O)c1c(-c2ccccc2Cl)noc1C)c1ccncc1	none
CN(Cc1ccccc1)C(=O)c1ccco1	none
COc1cc(OC)cc(C(=O)Oc2c(CN3CCOCC3)cc(Cl)c3cccnc23)c1	none
O=C1c2ccccc2C(=O)C1(CO)c1ccc(OC(F)F)cc1	none
CC1=C(C(=O)OC(C)C)C(c2cncc(-c3ccc(F)cc3)c2)C(C#N)=C(N)O1 (configuration not stated)	tim23-1 inh 50 | tim23-1 confirm inactive
Oc1c(C=Nc2ccc(Cl)cn2)sc2ccccc12	none
Cc1cccc(N2CCN(C(=O)CCCn3c(=O)[nH]c4ccsc4c3=O)CC2C)c1 (configuration not stated)	none
Cc1ccc2c(c1)C(=O)C(=O)N2CC(=O)OC(C)C	none
COc1sc(SC)cc1/C=N/NC(=O)c1ccncc1	none
Oc1ccc(C2C[C@H]3CC[C@@H]2C3)cc1O (some centres not stated)	tim23-1 inh 52.2 | tim23-1 confirm inactive
COc1ccc(Cl)cc1C(=O)NNC(=O)CCNS(=O)(=O)c1ccccc1	none (no result: NALP1 yeast inh, SKKanGAS inh)
O=C(Nc1ncc(Cc2cccc([N+](=O)[O-])c2)s1)c1ccco1	none
O=C1NC(=O)c2cc([N+](=O)[O-])cc3cccc1c23	tim23-1 inh 62.2 | tim23-1 confirm 48.6
O=C(N/N=C/c1ccc([N+](=O)[O-])s1)c1ccncc1	tim23-1 inh 63 | tim23-1 confirm 67
CCN1C(=O)/C(=C/c2nc3ccccc3c(=O)[nH]2)c2ccccc21	none (no result: NLRP3 yeast inh, tim23-1 inh, SKKanGAS inh, TIM10 inh, tim10-1 inh)
CCC1(C)Cc2ccccc2-c2c1c(=O)n(-c1ccc(C)cc1)c1nnnn21 (configuration not stated)	none
CCCSC1=C(C#N)C(c2ccccc2C)CC(=O)N1 (configuration not stated)	tim23-1 inh 51 | tim23-1 confirm 44
COCCCN(CC(=O)Nc1ccc(N2CCOCC2)cc1)S(=O)(=O)c1ccc(Cl)cc1	none
Fc1cccc(NC(=S)NNc2ccccc2)c1	tim23-1 inh 59.5 | tim23-1 confirm inactive
CCN(C(=O)CN1C(=O)NC2(CCc3ccccc32)C1=O)C1CCS(=O)(=O)C1 (configuration not stated)	none (no result: NALP1 yeast inh, SKKanGAS inh)
Cc1cc(C)c2oc(-c3cccc(N)c3)nc2c1	tim23-1 inh 64.0 | tim23-1 confirm 60.1
CC1CN(S(=O)(=O)c2cccc(C(=O)NCC3COc4ccccc4O3)c2)CC(C)O1 (configuration not stated)	none (no result: NALP1 yeast inh, SKKanGAS inh)
N#Cc1nc(-c2cccs2)oc1NCc1ccc(Cl)cc1	tim23-1 inh 50.5 | tim23-1 confirm 55.2
O=C(Nc1cccc(S(=O)(=O)NC2=NCCC2)c1)c1cc(=O)[nH]c2ccccc12	none (no result: NALP1 yeast inh, SKKanGAS inh)
O=C(COC(=O)c1ccc2c(c1)OCO2)Nc1ccccc1Cl	none (no result: NALP1 yeast inh, SKKanGAS inh)
CCN(C[C@H]1N[C@@](C)(C(=O)OC)[C@H]2C(=O)N(Cc3ccccc3)C(=O)[C@@H]12)C(=O)C1CCCCC1	none (no result: NALP1 yeast inh, SKKanGAS inh)
Cc1oc(-c2cccc(Cl)c2)nc1CN1CCCC(C(=O)NC(C)c2ccc3c(c2)OCCO3)C1 (configuration not stated)	none
COc1ccc2[nH]c(C)c(CCNC(=S)Nc3ccccc3C)c2c1	none
Oc1ccccc1/C=N/NC(=S)NC1CC2CC1C1C=CCC21 (configuration not stated)	tim23-1 inh 73.8, SKKanGAS inh 93.2 | tim23-1 confirm 48.9
COc1cc(/C=C(\C#N)c2nc3ccccc3[nH]2)ccc1Oc1ccc([N+](=O)[O-])cn1	tim23-1 inh 57.6 | tim23-1 confirm inactive
COc1ccc(Nc2nc3ccccc3n3cnnc23)cc1Cl	tim23-1 inh 57.2 | tim23-1 confirm inactive
COc1ccc(/C=C(\C#N)c2nc3ccccc3[nH]2)cc1O	tim23-1 inh 51.4 | tim23-1 confirm 42.5
O=Cc1ccccc1OCCOc1ccccc1C=O	tim23-1 inh 85.0 | tim23-1 confirm 77.8
O=C(N/N=C/c1c[nH]c2ccccc12)c1cc(Cl)ccc1O	none
O=S(=O)(CCSc1ccccn1)c1nc2ccccc2s1	tim23-1 inh 55 | tim23-1 confirm 49
Cc1ccc(S(=O)(=O)c2c(C)nn(C(C)(C)C)c2OC(=O)c2cccs2)cc1	tim23-1 inh 51.1 | tim23-1 confirm inactive
CN(C)S(=O)(=O)c1cccc(NC(=O)c2cccc(S(=O)(=O)N3CCc4ccccc43)c2)c1	none (no result: NALP1 yeast inh, SKKanGAS inh)
Cc1cc(C)c2oc(=O)cc(CN3CCC(C)CC3)c2c1	none
